Screens from PubChem BioAssay.
Only some compounds are listed: those with a hit (about 12% of all), similar ones and a draw of the others.
SARS PLP yeast – qHTS of Yeast-based Assay for SARS-CoV PLP; S. cerevisiae expressing SARS-CoV PLpro, growth rescue; Potency, µM (doses to about 32.9 µM), for the others: at the highest dose activity, positive = growth rescue, usual class: activators; hit rate 0.19% among 330,000; note: potency is the fitted concentration of half-maximal effect; 0% is about no effect; nearly all actives have a fitted effect of over 55% in size
Shiga toxin inh – A qHTS for Small Molecule Inhibitors of Shiga Toxin; Vero cells, Shiga toxin protein synthesis inhibition reporter; inhibition, % at 38.7 µM; hit rate 9.2% among 290,000; in the data active = inhibition mostly above about 28%, no sharp cut-off; inactive = mostly below about 43%; note: 0% is about no effect
CHX counter – Cycloheximide Counterscreen for Small Molecule Inhibitors of Shiga Toxin; hit rate 12% among 300,000; AID 2314, 2010; max response, %; cell reporter, cycloheximide protein synthesis inhibition counterscreen; in the data active = max response mostly above about 13%, no sharp cut-off; inactive = mostly below about 14%; note: read at 38.3 µM for the half of the compounds with a filed dose; 0% is about no effect
NS1 inh – qHTS Assay for Inhibitors of Influenza NS1 Protein Function | AID 2326, 2010 | hit rate 0.4% among 270,000 | Potency, µM (series often up to 46.1 µM), without a hit: at the top dose activity, positive = more growth; note: potency is the fitted concentration of half-maximal effect; actives are rising curves; nearly all actives have a fitted effect of over 50% in size
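Recovery from NS1-induced slow growth read by OD600 in budding yeast switched to galactose assay medium (pH 6.0, -URA) at 1:100 dilution. Compound 23 nl per well; the matching strain lacking NS1 serves as control.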
* marks the source's active call; other numbers are inactive results; ? = inconclusive; · = not tested or not shown; + = active, no number. Unless noted, calls come from the whole dose curve.

SMILES	SARS PLP yeast	Shiga toxin inh	CHX counter	NS1 inh
COc1ccc(N=C2C(=Nc3ccc(OC)cc3)N(c3ccc(OC)cc3)C(=S)N2C(=O)c2ccc(OC)cc2)cc1	19%	42*	14*	9%
O=C(NCCC1=CCCCC1)c1coc(=O)c(Br)c1	-2%	1	16	-7%
COc1ccc(S(=O)(=O)N2CCOCC2)cc1NC(=O)Cc1ccc(Cl)c(Cl)c1	20%	12	-1	9%
Cc1ccc(NC(=O)n2ccc(-c3ccc(-n4ccnc4)cc3)n2)cc1	-4%	85*	40*	·
O=C(c1ccccc1)c1cnc(-c2ccccc2)s1	0%	47	9	-2%
Cc1ccc(NC(=O)CSc2ncc3ccccn23)cc1C	0%	130*	39*	·
CN(C(=O)COc1ccc(Cl)cc1Br)C1CCCCC1	-6%	72*	45*	-28%
O=C(Nc1cccc(F)c1)C1CCCN(S(=O)(=O)c2cnc[nH]2)C1 (centres undefined)	-1%	-7	-10	7%
O=C(NCCCn1ncc2ccccc21)c1cc(COc2c(F)cccc2F)on1	-2%	13	7	-30%
Brc1ccc(NC2=Nc3ccccc3CC2)cc1	-2%	+	56*	-12%
NNC(=O)c1ccc(Cl)cc1	-1%	43	13	-3%
Cc1ccc(S(=O)(=O)NCCC(=O)NC2CCC(C)CC2)cc1 (centres undefined)	17%	·	·	·
CCc1ccc(C(=O)NNc2cc(Cl)ccc2Cl)cc1	-2%	13	2	-9%
Cc1noc(NC(=O)Nc2ccccc2F)c1C#N	·	·	·	-11%
Cc1ccccc1NC(=O)CSc1nc2c(c(-c3ccco3)c1C#N)CCCC2	-1%	4	-1	8%
Cn1nc(NC(=O)C(F)(F)F)c2ncc(-c3ccc(Cl)cc3)nc21	-2%	68*	41*	0%
Cc1ccc(/C=C/C(=O)c2ccc(C)cc2)cc1	-21%	83*	68*	-16%
COc1ccc(NC(=O)c2ccc(-c3ccc(OC)cc3)s2)cc1	3%	72*	20	·
O=C1/C(=C/c2cccc([N+](=O)[O-])c2)CCc2ccccc21	-95%	57*	59*	-20%
COc1ccc(-c2cn3cc(C)ccc3n2)cc1F	-2%	15	16*	-7%
CC(C)OCCCN(C)C1CCN(S(=O)(=O)c2ccc(-c3ccc(=O)[nH]n3)s2)CC1	3%	-6	-2	3%
CC(C)Cc1nnc(NC(=O)c2cc([N+](=O)[O-])ccc2N2CCOCC2)s1	1%	21	19*	10%
CCn1cc(C(=O)NC2CC(C)(C)Cc3c2cnn3-c2cccc(F)c2)cn1 (centres undefined)	?	11	7	9%
COCCN(C(=O)CSc1nc2nc(C)cc(C)n2n1)c1c(N)n(Cc2ccccc2)c(=O)[nH]c1=O	0%	4	-2	·
C=CCNC(=S)N/N=C/c1cn(C)c2ccccc12	13%	24	21*	?
SMILES	SARS PLP yeast	Shiga toxin inh	CHX counter	NS1 inh
CC(C)CC(=O)Nc1ccc(N2CCN(S(C)(=O)=O)CC2)cc1	1%	26	-3	-9%
CN(C)CCN(C(=O)c1ccc(C(=O)c2ccccc2)cc1)c1nc2cc3c(cc2s1)OCCO3	1%	81*	36*	-28%
COc1ccc(-c2nnc3cccc(Cl)n23)c(OC)c1	-2%	43*	10*	0%
CCOc1ccc2c(c1)ncn2Cc1ccccc1	14%	108*	24*	·
O=C(CCSc1ccccc1Cl)NNC(=O)c1ccncc1	3%	·	·	·
O=c1c(-c2ccc(O)cc2O)coc2cc(O)cc(O)c12	0%	6	2	1%
O=S(=O)(O)CCCc1cccc2ccccc12	·	·	·	0%
O=C(Nc1nccs1)c1cc(Cl)nc2ccccc12	-1%	-2	-1	4%
Cn1c(CNC(=O)CNC(=O)c2ccccc2F)cc(=O)n(C)c1=O	13%	-10	-3	5%
COc1ccc(OC)c(NC(=O)COC(=O)c2ccc(OC)c(S(=O)(=O)N3CCOCC3)c2)c1	-4%	·	·	·
COc1ccc(-c2cn3cc(C)ccc3n2)cc1OC	-10%	55*	33*	-19%
O=C(NC(=S)Nc1cccc(Cl)c1N1CCCCC1)c1ccc2c(c1)OCCO2	-28%	10	20*	6%
CCCCSc1nnc2c(n1)OC(C(=O)c1ccccc1)Nc1ccccc1-2 (centres undefined)	-3%	25	15*	-1%
COC(=O)c1cccc(NC(=O)COc2cccc([N+](=O)[O-])c2)c1	0%	23	16*	-8%
Cc1ccc(NC2=C/C(=N/S(=O)(=O)c3cccs3)c3ccccc3C2=O)cc1C	-5%	50*	31*	8%
CC1(OC(=O)CCc2ccccc2)C(=O)C=C2C=C3CCCN3C=C2C1=O (centres undefined)	1%	20	-2	4%
Cc1ccc(C(=O)NCCCN2CCOCC2)c(Cl)c1	-2%	·	17*	6%
COc1ccc(C(=O)N=c2sc3c(C)ccc(OC)c3n2C)cc1	-3%	66*	37*	10%
Cc1ccc(-c2onc3ccc(C4(C)OCCO4)cc23)cc1	?	-23	-5	1%
COc1cccc(/C=C2/C(=O)NN(c3ccc(C)c(C)c3)C2=O)c1	0%	19	8.5*	?
O=[N+]([O-])c1ccc(Cl)c(S(=O)(=O)N2CCCCCC2)c1	-8%	-2	-1	-19%
COCCNC(=O)C(c1ccccc1)N(Cc1cccs1)C(=O)Cn1nnc2ccccc21 (centres undefined)	-7%	-12	-4	-8%
Cc1ccc(S(=O)(=O)/C=C2\NC(=O)CS2)cc1	7%	-6	3	?
O=C1C2CC=CCC2C(=O)N1Cc1nnc(-c2ccc(Cl)cc2)o1 (centres undefined)	2%	70*	26*	-1%
NC(=O)c1cccnc1Nc1cccc(F)c1	-30%	37	12	-12%
SMILES	SARS PLP yeast	Shiga toxin inh	CHX counter	NS1 inh
Oc1ccccc1-c1cc(-c2cccc(F)c2)n[nH]1	-10%	122*	37*	-160%
Cc1ccc(-c2cc(C(=O)N/N=C/c3ccccc3)n[nH]2)o1	3%	82*	25*	8%
COc1ccc(-c2cc(C(F)(F)F)n3nc(C(=O)N(C)Cc4ccccc4)cc3n2)cc1OC	1%	19	2	6%
COCCn1cc(C(=O)NCCN(C)C)c2c3ccccc3n(C)c2c1=O	2%	12	-1	1%
c1ccc2c(c1)ncn2CCn1cnc2ccccc21	-6%	-18	-3	2%
O=C(COC(=O)C12CC3CC(CC(Cl)(C3)C1)C2)Nc1ccccc1	-3%	·	·	·
COc1ccccc1C1CCN(Cc2cccc([N+](=O)[O-])c2)CC1	0%	3	-1	-3%
CC(C)(C)NC(=O)C(c1ccncc1)N(Cc1ccco1)C(=O)c1ccc(-c2ccccc2)[nH]1 (centres undefined)	-9%	91*	39*	4%
CC(C(=O)N1CCc2ccccc21)N(C)CC(=O)Nc1cccc(F)c1 (centres undefined)	-1%	·	·	·
Cc1ccccc1COC(=O)CNC(=O)c1sc2ccccc2c1Cl	-1%	·	·	·
Cc1cc(NS(=O)(=O)c2ccc(Nc3nc(-c4ccc(O)cc4)cs3)cc2)no1	-1%	-7	-1	?
COc1ccc(NC(=O)C(c2ccccn2)N(C(C)=O)c2ccc(C)cc2)cc1 (centres undefined)	1%	60*	16*	14%
